Shown are actives, neighbours in structure and some others; about 2.1% of the full set was active somewhere.
GalR3 antag = human GalR3 antagonism; O60755; HEK293 GalR3-CNG cAMP membrane potential fluorescence; galR3 body fused to GalR1 C-terminus; inhibition, % at 3 µM; 360,000 tested, 0.44% active;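 active = inhibition above the screen-wide average plus 3 SD, cut at about 13% in these data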;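 note: forskolin and galanin both at EC90 stimulate the cells; cAMP rise reported by CNG channel membrane potential dye signal; 0% = forskolin plus galanin with DMSO and 100% = forskolin alone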
COUP-TFII inh = blocks human COUP-TFII nuclear receptor. HEK293T NGFI-A luciferase reporter, luminescence. AID 686940. 370,000 tested, 0.7% active. inhibition, % at 8.6 µM;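 active = inhibition above a per-plate cutoff, mean inhibition of test wells between control levels plus 3 SD, cut at about 38% in these data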;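 note: cells cotransfected with COUP-TFII expression vector driving the NGFI-A reporter; 0% = median of COUP-TF2 test wells and 100% = reporter-only cells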
Target sequence (P24468 whole entry, looked up): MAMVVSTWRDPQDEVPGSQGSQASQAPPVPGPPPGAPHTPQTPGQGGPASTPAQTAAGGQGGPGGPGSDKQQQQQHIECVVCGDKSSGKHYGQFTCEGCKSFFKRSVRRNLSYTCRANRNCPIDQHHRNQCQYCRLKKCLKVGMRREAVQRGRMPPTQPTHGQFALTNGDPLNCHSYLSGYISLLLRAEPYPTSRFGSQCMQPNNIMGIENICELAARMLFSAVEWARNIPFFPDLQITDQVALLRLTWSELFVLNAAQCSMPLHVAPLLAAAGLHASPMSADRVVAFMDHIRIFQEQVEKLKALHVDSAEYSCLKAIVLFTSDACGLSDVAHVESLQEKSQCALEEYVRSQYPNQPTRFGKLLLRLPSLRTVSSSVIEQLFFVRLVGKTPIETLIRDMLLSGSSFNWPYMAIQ
aDG glyco act = alpha-DG glycosylation activation | AID 624168 | activation, % at 10 µM | 360,000 tested, 0.22% active | Pro5-aDG cells, alpha-DG glycosylation AlphaScreen (IIH6); 0% Pro5, 100% B10-LARGE cell signal;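 active = activation of at least 8% versus controls, or a plate z-score of at least 8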;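 note: Pro5 are CHO cells carrying HIG-tagged alpha-DG that lacks glycosylation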
HIV Env fusion = inhibitors of HIV Env-mediated cell fusion. HeLa-JRFL Env/CEM21 cell fusion, luciferase. 360,000 tested, 1.1% active. inhibition, % at 12.3 µM;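 active = mean replicate inhibition score of at least 50 and every replicate individually at or above 50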;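 note: 0% = plate neutral controls and 100% = maraviroc near 300 nM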
Gli-Sufu block = Gli-Sufu pathway antagonism. Sufu-KO-LIGHT fibroblasts, Gli luciferase reporter luminescence. inhibition, % at 5 µM. 340,000 tested, 0.74% active;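 active = inhibition above about 55%, limit read from the data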;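 note: 0% = DMSO-treated cells and 100% = wells with medium but no cells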
Gli antag conf = confirmation of Gli-SUFU pathway antagonists; 2,500 tested, 40% active; shares compounds with Gli-Sufu block; AID 602428; inhibition, % at 5 µM; Sufu-KO-LIGHT cells, Gli luciferase reporter, luminescence;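 active = mean inhibition at 5 µM reaching about 45%, limit read from the data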;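 note: plate controls were DMSO-treated cells for no effect and wells lacking cells for full effect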
SufuKO cytotox = cytotoxicity counter-screen for Gli-SUFU antagonists; 2,500 tested, 32% active; Sufu-KO-LIGHT cells cytotoxicity, ATP luminescence; cytotoxicity, % at 5 µM; shares compounds with Gli-Sufu block;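 active = mean cytotoxicity at 5 µM above about 25%, limit read from the data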;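 note: cells exposed to compound overnight for roughly 16 to 18 hours; plate controls were DMSO wells with cells for no effect and medium without cells for full effect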
Wnt3a cs = counter-screen for Gli-SUFU antagonists: Wnt3a reporter inhibition; shares compounds with Gli-Sufu block; Wnt-LIGHT cells, Wnt3a-driven luciferase reporter, luminescence; inhibition, % at 6.25 µM; 2,500 tested, 20% active; AID 651995;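 active = mean inhibition above about 25%, limit read from the data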
Numbers without * were called inactive; x = no result given; [ ] = another dose, or the depositor's remark.

SMILES	GalR3 antag	COUP-TFII inh	aDG glyco act	HIV Env fusion	Gli-Sufu block	Gli antag conf	SufuKO cytotox	Wnt3a cs
CCn1nc(C)c(CN2CCCC(C(=O)c3cccc(OC(C)C)c3)C2)c1C (stereo not given)	2	32	4	27	71*	33	20	40*
N#Cc1c(N)nc2c(c1-c1ccco1)CCCCC2	-8	26	0	22	98*	27	19	-4
Cc1ccc(S(=O)(=O)N[C@H]2CC[C@@H](CCNC(=O)C3CCC3)O[C@H]2CO)cc1	x	x	x	-5[16.7 µM]	x	x	x	x
Cc1cc(C)c(C)c(S(=O)(=O)N2CCN(c3ncnc4ccccc34)CC2)c1C	-3	13	2	x	53	71*	20	12
NS(=O)(=O)c1ccc(CCNCc2cc(Br)ccc2OCc2ccccc2)cc1	-4	4	4	19	55*	31	4	-10
O=C1NC(=Nc2ccccc2Cl)S/C1=C\c1ccc(C(=O)O)cc1	-8	-8	0	14	4	x	x	x
CCCSc1nnc(NC(=O)c2nc(SC)ncc2Cl)s1	-5	-2	0	-42	56*	20	19	-22
COc1ccccc1-c1cnc2c(c1)C(=O)N([C@H](C)CO)C[C@@H](C)[C@H](CN(C)C)O2	x	x	x	4[16.7 µM]	x	x	x	x
COc1ccc(-c2csc3ncnc(NCCO)c23)cc1	0	28	0	46	-16	x	x	x
C[C@@H]1CN([C@H](C)CO)C(=O)c2cccc(NC(=O)C3CCCCC3)c2O[C@H]1CN(C)S(=O)(=O)c1cccs1	x	x	x	-16[16.7 µM]	x	x	x	x
CCCCNC(=O)CC(C(=O)N1CCc2ccccc21)n1ccnc1 (stereo not given)	-6	-10	0	-13	-1	x	x	x
Cc1ccc(S(=O)(=O)N(C)c2cc(S(=O)(=O)N3CCOCC3)c(C)cc2C)cc1	-9	6	0	16	-15	x	x	x
CCOC(=O)c1oc2c(c1C)C(=O)CCC2	-11	-4	0	-55	36	x	x	x
CCCCc1ccc(N=N/C(C(=O)Nc2cc(OC)c(NC(C)=O)cc2OC)=C(/C)O)cc1	-2	9	-1	-2	64*	16	4	-40
O=C1CC[C@@]23CCCN2C(=O)CCCC3C1 (stereo not given in full)	-4	19	0	-7	55*	18	13	9
COc1cccc(NC(=O)N[C@@H]2CC[C@H](CC(=O)Nc3ccc(-c4ccccc4)cc3)O[C@@H]2CO)c1	x	x	x	2[16.7 µM]	x	x	x	x
Cc1cccc(-c2nc(CSCC(=O)NCc3cccs3)c(C)o2)c1	1	13	0	-18	55*	13	7	-7
C[C@@H]1CCCCO[C@@H](CN(C)S(=O)(=O)c2cn(C)cn2)[C@@H](C)CN([C@H](C)CO)C(=O)c2cc(NC(=O)CCC(F)(F)F)ccc2O1	x	x	x	20[16.7 µM]	x	x	x	x
C#CCOCCOCCOCCNc1nc(N2CCN(C(=O)CCCCCCCCCCNC(=O)Cn3cc(CCCCCN)nn3)CC2)nc(N2CCN(C(=O)CCCCCCCCCCNC(=O)Cn3cc(C[C@@H](C)O)nn3)CC2)n1	x	x	0	x	-6	x	x	x
CC(C)NC(=O)Nc1ccc2c(c1)C(=O)N([C@@H](C)CO)C[C@H](C)[C@H](CN(C)C(=O)Nc1ccccc1)O2	x	x	x	0[16.7 µM]	x	x	x	x
COc1ccccc1C(=O)N/C(=C\c1ccc(Br)cc1)C(=O)NCC(=O)O	-2	-11	0	20	97*	14	0	13
Cc1ccc(NC(=O)/C=C/c2ccc([N+](=O)[O-])s2)c(C)c1	-5	-7	0	-38	72*	37	5	90*
O=C(C[C@H]1CC[C@@H]2[C@H](COC[C@H](O)CN2Cc2cocn2)O1)NCc1cccc(F)c1	x	x	x	12[16.7 µM]	x	x	x	x
N=c1ccn2c(n1)O[C@H]1[C@H](O)[C@@H](CO)O[C@H]12	-10	-8	0	24	60*	46*	13	41*
C[C@H]1CN([C@@H](C)CO)C(=O)c2cccc(N(C)C)c2O[C@H]1CN(C)Cc1ccc(C(=O)Nc2ccccc2N)cc1	x	x	x	18[16.7 µM]	x	x	x	x
SMILES	GalR3 antag	COUP-TFII inh	aDG glyco act	HIV Env fusion	Gli-Sufu block	Gli antag conf	SufuKO cytotox	Wnt3a cs
COc1ccc(S(=O)(=O)N(C)C[C@@H]2Oc3ccc(NC(=O)CCCCCC(=O)Nc4ccccc4N)cc3CC(=O)N([C@@H](C)CO)C[C@H]2C)cc1	x	x	x	8[16.7 µM]	x	x	x	x
C/C=C/c1ccc([C@H]2[C@@H](CO)N(C(=O)CN(C)C)C23CN(C(=O)C2CC2)C3)cc1	x	x	x	-11[16.7 µM]	x	x	x	x
CCCCCCc1cc2cc(C(=O)Nc3cccc(OC)c3)c(=O)oc2cc1O	-10	-19	0	-4	61*	58*	13	79*
O=C(CCl)N1CCN(S(=O)(=O)c2ccc3c(c2)OCCCO3)CC1	-3	-7	0	x	-1	x	x	x
O=C(Nc1ccccc1N1CCN(C(=O)c2ccccc2)CC1)c1ccc(Cl)cc1	-9	13	1	-3	-9	x	x	x
C[C@H]1CN([C@@H](C)CO)C(=O)Cc2cc(NC(=O)Nc3ccccc3)ccc2O[C@H]1CN(C)S(=O)(=O)c1ccc(F)cc1	x	x	x	17[16.7 µM]	x	x	x	x
COc1ccc(OC)c(CC(=O)Nc2ccc3c(c2)CCC3)c1	-9	8	0	-3	-10	x	x	x
COc1ccc(OCC(=O)NC2CCCN(Cc3ccc(Cl)cc3)C2)cc1 (stereo not given)	-2	-2	0	27	52	33	2	-50
Cc1ccc(/C(N)=N/OC(=O)CCC2CCCCC2)cc1	-3	-9	0	-69	-24	x	x	x
C[C@@H]1CN([C@@H](C)CO)C(=O)c2cc(NC(=O)Cn3cnnn3)ccc2O[C@H]1CN(C)C(=O)Nc1ccc(F)cc1	x	x	x	2[16.7 µM]	x	x	x	x
CC(=O)OCC(=O)Nc1ccc([N+](=O)[O-])cc1Cl	-3	-4	0	-8	-3	x	x	x
Cc1ccc(S(=O)(=O)Nc2ccc3c(c2)C(=O)N([C@@H](C)CO)C[C@H](C)[C@H](CN(C)C)OCCCC[C@@H](C)O3)cc1	x	x	x	4[16.7 µM]	x	x	x	x
CC(C)NC(=S)N(C)C1(c2ccccc2Cl)CCCCC1=O (stereo not given)	-5	3	0	-19	-7	x	x	x
CCC(NC(=O)c1ccccc1NC(=O)C(C)(C)C)C(=O)N1CC(C)OC(C)C1 (stereo not given)	3	6	0	1	2	x	x	x
O=C(Sc1cccc2cccnc12)c1ccccc1Br	-10	30	0	28	x	x	x	x
Cc1csc(NC(=O)c2cc3c(s2)-c2ccccc2OC3)n1	-3	36	0	-14	-67	x	x	x
CC(C)(C)n1nnnc1C(c1ccc2ncccc2c1)N1CCC(O)CC1 (stereo not given)	5	-9	0	-2	63*	9	11	8
CCC(C)NC(=O)CSc1nc2n[nH]c(C)c2c(=N)n1-c1ccc(OC)cc1 (stereo not given)	0	-18	0	x	9	x	x	x
C[C@H](CO)N1C[C@H](C)[C@H](CN(C)C(=O)CN2CCOCC2)Oc2cc(C#Cc3cccc(F)c3)ccc2S1(=O)=O	x	x	x	3[16.7 µM]	x	x	x	x

Source: PubChem BioAssay
